# Measured values taken from PubChem BioAssay (NCATS).
# Inconclusive results are not listed. A number with no mark means an inactive call. Calls of active or inactive are those of the source. The call rests on the fitted dose curve; in most records, active means well fitted cell-killing curve with a large enough effect; inconclusive means small, poorly fitted or top-dose-only effect, or effect the other way; inactive means no such curve, though single readings can be large or run the other way.
# Experiment: Quantitative High-Throughput drug screen in 47 multiple myeloma cell lines against the NCATS MIPE library collection: UTMC2_PLB cell viability assay (AID 1919868); further: nearly all actives have a fitted effect of over 55% in size
# Conditions: CellTiter-Glo ATP luminescence, 48 h; viability (% of DMSO control): at 45.8 µM (top of the series)
# Excerpt: PI: Beverly A. Mock Ph.D.
# Laboratory of Cancer Biology and Genetics,
# Center for Cancer Research, National Cancer Institute,
# National Institute of Health, Bethesda, Maryland
# Drug resistance and disease progression are common in multiple myeloma (MM) patients, underscoring the need for new therapeutic combinations. […] We hypothesized that effective combinations would reduce MYC expression and enhance p16 activity. […] These preclinical data identify potentially useful drug combinations for evaluation in drug-resistant MM and reveal potential mechanisms of combined drug sensitivity.
# Described herein is the primary MIPE qHTS used to cherrypick compounds. Validated compounds were then further tested for potential synergistic activiy.
# [1] Peat TJ, Gaikwad SM, Dubois W, Gyabaah-Kessie N, Zhang S, Gorjifard S, Phyo Z, Andres M, Hughitt VK, Simpson RM, Miller MA, Girvin AT, Taylor A, Williams D, D'Antonio N, Zhang Y, Rajagopalan A, Flietner E, Wilson K, Zhang X, Shinn P, Klumpp-Thomas C, McKnight C, Itkin Z, Chen L, Kazandijian D, Zhang J, Michalowski AM, Simmons JK, Keats J, Thomas CJ, Mock BA. Drug combinations identified by high-throughput screening promote cell cycle transition and upregulate Smad pathways in myeloma. Cancer Lett. 2023 Aug 1;568:216284. doi: 10.1016/j.canlet.2023.216284. Epub 2023 Jun 24. PMID: 37356470; PMCID: PMC10408729.
# SEQUENCE No. (e.g., 1, 2, 3, etc.); […] (e.g., Cells, Incubation, Reagent, etc.); VALUE and DESCRIPTION.
# 1; Cells; 5 uL; white, solid bottom 1536-well Greiner assay plate.
# 2; Compounds; 23 nL; Kalypsis pin tool (Wako USA) equipped with a 1536-well pin head to transfer to the assay plates.
# 3; Incubation; 48 hours; 37C incubation.
# 4; Reagent;5uL; CellTiter Glo (Promega).
# 5; Detector; 425V; Luminescence; Viewlux PerkinElmer.
# NOTES (numbers refer to Sequence numbers above)
# 1. The cell-based screening methods employed in this study were like those previously published. Briefly, the corresponding myeloma cell lines were screened in 1,536-well plates with 500 cells, 5-uL per well for inhibition of cell viability (assessed by measuring ATP levels with CellTiterGlo).
# 2. NCATS MIPE 4.0 library of approved and investigational drugs were added using the Kalypsis pin tool. Wells treated with DMSO only for 100% viability and media only for 0% viability were used as controls.
# 3. The assay plates were covered and incubated for 48 hours in a 37C, 5% CO2 incubator with controlled humidity.
# 4. After 48 hours, CellTilter-GloTM luminescent substrate mix (Promega) reagent was added to the assay plate and plates we incubated for 5 min at room temperature.
# 5. Signal was measured as median relative luminescence units on a ViewLux (PerkinElmer) multiplate reader.
# [1] Heske CM, Davis MI, Baumgart JT, Wilson K, Gormally MV, Chen L, Zhang X, Ceribelli M, Duveau DY, Guha R, Ferrer M, Arnaldez FI, Ji J, Tran HL, Zhang Y, Mendoza A, Helman LJ, Thomas CJ. Matrix Screen Identifies Synergistic Combination of PARP Inhibitors and Nicotinamide Phosphoribosyltransferase (NAMPT) Inhibitors in Ewing Sarcoma. Clin Cancer Res. 2017 Dec 1;23(23):7301-7311. doi: 10.1158/1078-0432.CCR-17-1121. Epub 2017 Sep 12. PMID: 28899971; PMCID: PMC6636827.
# Potency means the concentration at half of the fitted maximal effect.
SMILES,Potency,viability (% of DMSO control) [%]
Cc1cc(Nc2nc(N[C@@H](C)c3ncc(F)cn3)ncc2Cl)n[nH]1,6.62 µM (active),
CC[C@H](Nc1ncnc2nc[nH]c12)c1nc2cccc(F)c2c(=O)n1-c1ccccc1,5.9 µM (active),
CC1(C)Cc2c(-c3ccccc3)c(-c3ccc(Cl)cc3)c(CC(=O)O)n2C1,16.6 µM (active),
O=S(=O)(N=Cc1c(O)ccc2ccccc12)c1cccs1,18.7 µM (active),
CCc1cncnc1N1CCN(Cc2nc3ccc(C(F)(F)F)cc3[nH]2)CC1,18.7 µM (active),
COc1ccc(-c2ccc3c(N4CCOC[C@H]4C)nc(N4CCOC[C@H]4C)nc3n2)cc1CO,0.001 µM (active),
OCCn1cc(-c2cnc3nnn(Cc4ccc5ncccc5c4)c3n2)cn1,,107
COc1ccccc1[C@H](c1cccc2ccccc12)[C@@](C)(C#N)C(=O)N1CCC(c2cccc(C(F)(F)F)c2)CC1,5.26 µM (active),
C#Cc1cccc(Nc2ncnc3cc(OCCOC)c(OCCOC)cc23)c1,4.18 µM (active),
Cc1cccc(-c2[nH]c(C(C)(C)C)nc2-c2ccc3nccnc3c2)n1,2.64 µM (active),
CS(=O)(=O)c1cccc(CNc2nc(Nc3ccc4c(c3)CCC(=O)N4)ncc2C(F)(F)F)c1,11.8 µM (active),
c1ccc([C@H]2CN3CCSC3=N2)cc1,,141
O=C(Nc1cccnc1)N1CCC(Cc2cccc(Oc3ccc(C(F)(F)F)cn3)c2)CC1,14.8 µM (active),
OC(CN1CCC(Cc2ccc(F)cc2)CC1)c1ccc(Cl)cc1 (stereo not given),,119
CCn1c(-c2nonc2N)nc2c(C#CC(C)(C)O)ncc(OC[C@H]3CCCNC3)c21,0.059 µM (active),
N[C@@H]1CONC1=O,,208
CCOc1cc(C(=O)Nc2ccc(Cl)c(-c3nc4ccccc4[nH]3)c2)cc(OCC)c1OCC,,107
CCOC(=O)C1=C[C@]2(CC)CCCN3CCc4c(n1c1ccccc41)[C@@H]32,9.35 µM (active),
Cc1oncc1C(=O)Nc1ccc(C(F)(F)F)cc1,,141
CCN(c1ccccc1)c1cc(NC)[n+](C)c(C)n1,,152

SMILES,Potency,viability (% of DMSO control) [%]
CCn1c(-c2nonc2N)nc2cnc(Oc3cccc(NC(=O)c4ccc(OCCN5CCOCC5)cc4)c3)cc21,0.935 µM (active),
Cc1c(CN2CCN(C(=O)C(C)C)CC2)sc2c(N3CCOCC3)nc(-c3cnc(N)nc3)nc12,0.0526 µM (active),
CC(C)OC(=O)C1=CN(C(=O)c2ccc(F)c(F)c2)CC(C)(C)c2c1[nH]c1ccccc21,,121
NC(=O)c1ccc(-c2nc(-c3ccc4c(c3)OCCO4)c(-c3ccccn3)[nH]2)cc1,,175
O=c1n(CCCN2CCN(c3cccc(Cl)c3)CC2)nc2ccccn12,,147
CN1CCN(CCCN2c3ccccc3Sc3ccc(C(F)(F)F)cc32)CC1,10.5 µM (active),
CC(C)NCC(O)COc1ccc(COCCOC(C)C)cc1 (stereo not given),,131
COc1ccc(COc2cc3oc(=O)c4cc(C(C)O)ccc4c3cc2OC)cc1 (stereo not given),20.9 µM (active),
CCCn1c(=O)c2[nH]c(C34CC5CC3C[C@@H](C5)C4)nc2n(CCC)c1=O,,163
Cn1cc(-c2ccc3nnc(C(F)(F)c4ccc5ncccc5c4)n3n2)cn1,,130
CO[C@@H]1[C@H](N(C)C(=O)c2ccccc2)C[C@H]2O[C@]1(C)n1c3ccccc3c3c4c(c5c6ccccc6n2c5c31)C(=O)NC4,0.935 µM (active),
COc1cc2nccc(Oc3ccc(NC(=O)NC4CC4)c(Cl)c3)c2cc1C(N)=O,2.64 µM (active),
Cc1cc2c(C(C)C)c(O)c(O)c(C=O)c2c(O)c1-c1c(C)cc2c(C(C)C)c(O)c(O)c(C=O)c2c1O,5.9 µM (active),
COc1ccc(-c2ccc3c(N4CCOCC4)nc(N4C[C@@H](C)O[C@@H](C)C4)nc3n2)cc1CO,0.526 µM (active),
Oc1cccc(-c2nc(N3CCOCC3)c3oc4ncccc4c3n2)c1,0.0382 µM (active),
CCOC(=O)N1CCC(=C2c3ccc(Cl)cc3CCc3cccnc32)CC1,,195
COc1cccc2cc(-c3nc(C4CCC(C(=O)O)CC4)n4ncnc(N)c34)[nH]c12 (stereo not given),0.235 µM (active),
CCCCCCCc1ccc(CCc2cccc(O)c2C(=O)O)cc1,29.6 µM (active),
CC(C)(C)NCC(O)c1ccc(O)c(CO)c1 (stereo not given),,177
CCOc1ccn(-c2ccc(F)cc2)c(=O)c1C(=O)Nc1ccc(Oc2ccnc(N)c2Cl)c(F)c1,13.2 µM (active),
